Laboratory results published in PubChem BioAssay (Tox21).
Records with an inconclusive call do not appear. Where a call stands in place of a potency, no number is given. Activity calls are given as the source filed them. Unless noted, calls come from the whole dose curve; as a rule, active = well fitted curve in the direction sought with a large enough effect in the repeat runs; inconclusive = weak or mixed curves; inactive = no such curve, though single readings can be large; an effect the other way counts as inactive or inconclusive.

How the values were obtained:
[1] = target: Aryl hydrocarbon receptor (Homo sapiens) (UniProt P35869); assay: qHTS assay to identify small molecule that activate the aryl hydrocarbon receptor (AhR) signaling pathway (AID 743085);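 note: HG2L7.5c1 human HepG2 liver cells with stably integrated DRE-driven firefly reporter; series mostly up to about 70 µM; nearly all actives have a fitted effect of over 15% in size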
Aryl hydrocarbon receptor (Homo sapiens), sequence (P35869 whole entry, looked up): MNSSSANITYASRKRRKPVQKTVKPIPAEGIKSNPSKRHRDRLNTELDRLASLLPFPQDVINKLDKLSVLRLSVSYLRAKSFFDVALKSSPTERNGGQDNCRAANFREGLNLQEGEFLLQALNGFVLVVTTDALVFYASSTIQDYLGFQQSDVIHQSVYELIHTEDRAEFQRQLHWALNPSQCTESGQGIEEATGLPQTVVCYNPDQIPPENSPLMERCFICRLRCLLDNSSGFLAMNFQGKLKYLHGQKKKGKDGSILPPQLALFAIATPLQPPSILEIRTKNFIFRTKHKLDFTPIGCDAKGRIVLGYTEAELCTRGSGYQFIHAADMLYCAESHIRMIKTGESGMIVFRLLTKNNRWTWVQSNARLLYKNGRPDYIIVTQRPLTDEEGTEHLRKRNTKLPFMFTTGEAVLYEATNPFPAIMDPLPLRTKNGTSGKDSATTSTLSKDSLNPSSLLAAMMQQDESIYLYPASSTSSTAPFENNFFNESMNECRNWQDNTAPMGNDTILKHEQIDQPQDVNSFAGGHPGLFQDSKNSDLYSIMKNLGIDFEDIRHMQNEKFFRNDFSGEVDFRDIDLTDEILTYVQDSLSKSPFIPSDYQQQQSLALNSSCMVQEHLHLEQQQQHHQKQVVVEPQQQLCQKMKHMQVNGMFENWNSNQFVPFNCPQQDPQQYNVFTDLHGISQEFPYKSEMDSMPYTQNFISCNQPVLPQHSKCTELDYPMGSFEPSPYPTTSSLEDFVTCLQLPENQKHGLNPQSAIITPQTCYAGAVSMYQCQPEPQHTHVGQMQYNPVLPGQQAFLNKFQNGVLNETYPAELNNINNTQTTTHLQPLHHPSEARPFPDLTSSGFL
Method in brief: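 HepG2 cells (HG2L7.5c1) stably carrying a firefly luciferase reporter driven by 20 dioxin responsive elements were exposed to compound for 24 h at 37C after a 5 h settling period; luminescence rise (ONE-Glo) indicated activation.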

[2] = qHTS assay to identify small molecule that activate the aryl hydrocarbon receptor (AhR) signaling pathway - cell viability counter screen (AID 743086); note: nearly all actives have a fitted effect of over 45% in size; note: potency is the fitted concentration of half-maximal effect
Method in brief: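 HepG2-AhR-luc (HG2L7.5c1) cells, 4000/well, treated 24 h at 37 C with compound; viability measured as CellTiter-Fluor fluorescence after 30 min in the same wells as the luciferase read.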

[3] = target: Peroxisome proliferator-activated receptor gamma (Homo sapiens) (UniProt P37231); assay: qHTS assay to identify small molecule agonists of the peroxisome proliferator-activated receptor gamma (PPARg) signaling pathway (AID 743094; active = well fitted activation curve with a large enough effect in the signal ratio in the repeat runs, not every such curve was filed as active; the % refers to the signal ratio)
Peroxisome proliferator-activated receptor gamma (Homo sapiens), sequence (P37231 whole entry, looked up): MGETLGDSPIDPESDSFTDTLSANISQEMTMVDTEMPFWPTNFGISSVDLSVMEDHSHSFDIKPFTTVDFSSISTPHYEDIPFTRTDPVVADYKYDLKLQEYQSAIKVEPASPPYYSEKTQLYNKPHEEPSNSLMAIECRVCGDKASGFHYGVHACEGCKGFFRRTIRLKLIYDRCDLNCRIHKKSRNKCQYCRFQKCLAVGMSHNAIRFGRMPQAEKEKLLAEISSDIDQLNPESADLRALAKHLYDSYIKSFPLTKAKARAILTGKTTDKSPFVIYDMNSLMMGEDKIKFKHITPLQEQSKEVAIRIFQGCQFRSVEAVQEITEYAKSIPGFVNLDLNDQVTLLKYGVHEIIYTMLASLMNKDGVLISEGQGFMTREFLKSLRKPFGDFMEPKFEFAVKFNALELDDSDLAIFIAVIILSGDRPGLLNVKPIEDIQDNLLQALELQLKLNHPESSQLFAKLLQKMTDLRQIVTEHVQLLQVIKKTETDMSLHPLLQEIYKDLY
Method in brief: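 Cells from the PPARg UAS-bla HEK293H line are plated and incubated 5 h at 37C. Compounds in DMSO are pinned in and left 17 h at 37C. LiveBLAzer B/G substrate is then added for 1 h at room temperature before fluorescence is measured.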

[4] = qHTS assay for small molecule agonists of the antioxidant response element (ARE) signaling pathway - cell viability counter screen (AID 743203; calls by dose curve; note: nearly all actives have a fitted effect of over 55% in size; note: potency is the fitted concentration of half-maximal effect)
Method in brief: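 Cytotoxicity was tested in parallel with the ARE reporter screen. ARE-bla HepG2 cells were exposed to compounds for 16 hrs, and viability was taken from CellTiter-Glo luminescence.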

[5] = target: Peroxisome proliferator-activated receptor delta (Homo sapiens) (UniProt Q03181); assay: qHTS assay to identify small molecule antagonists of the peroxisome proliferator-activated receptor delta (PPARd) signaling pathway (AID 743215; active = well fitted inhibition curve with a large enough effect in the signal ratio in the repeat runs, not every such curve was filed as active; the % refers to the signal ratio;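 note: cells stimulated with agonist L165041 at 300 nM final during compound exposure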; note: potency is the fitted concentration of half-maximal effect)
Peroxisome proliferator-activated receptor delta (Homo sapiens), sequence (Q03181 whole entry, looked up): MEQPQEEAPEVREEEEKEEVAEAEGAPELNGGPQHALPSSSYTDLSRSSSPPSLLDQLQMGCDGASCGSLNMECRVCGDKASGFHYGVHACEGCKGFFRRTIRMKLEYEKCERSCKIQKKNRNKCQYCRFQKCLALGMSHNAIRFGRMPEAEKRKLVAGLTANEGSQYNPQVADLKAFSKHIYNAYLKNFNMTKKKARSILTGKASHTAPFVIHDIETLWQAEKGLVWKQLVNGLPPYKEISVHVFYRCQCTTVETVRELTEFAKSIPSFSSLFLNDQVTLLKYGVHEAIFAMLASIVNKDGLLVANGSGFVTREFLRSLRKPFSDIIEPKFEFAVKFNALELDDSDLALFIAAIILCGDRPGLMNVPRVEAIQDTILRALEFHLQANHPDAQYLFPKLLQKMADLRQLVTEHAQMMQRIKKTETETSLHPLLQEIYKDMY
Method in brief: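 Cells: HEK293H with a UAS-driven beta-lactamase reporter responsive to PPARd. Compounds were co-added with L165041 (300 nM, final) and incubated 17 h at 37 C before a 2 h room-temperature FRET substrate step and fluorescence reading.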

[6] = qHTS assay to identify small molecule antagonists of the peroxisome proliferator-activated receptor gamma (PPARg) signaling pathway - cell viability counter screen (AID 743194); settings: Potency: co-treated with 50 nM rosiglitazone unless noted; note: nearly all actives have a fitted effect of over 55% in size; note: potency is the fitted concentration of half-maximal effect
Method in brief: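 Cytotoxicity counter screen in PPARg-bla HEK293H cells, same wells as reporter assay. Compounds plus 50 nM rosiglitazone (final) for 17 h at 37 C, then viability read by CellTiter-Glo luminescence.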

[7] = qHTS assay for small molecule activators of the heat shock response signaling pathway - cell viability counter screen (AID 743209); note: nearly all actives have a fitted effect of over 50% in size; note: potency is the fitted concentration of half-maximal effect
Method in brief: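 Cytotoxicity counter screen run in parallel with the HSE beta-lactamase reporter, using the same wells. HeLa HSE-bla cells received compound for 5 h at 37 C; ATP-based CellTiter-Glo luminescence was measured after 30 min at room temperature.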

[8] = qHTS assay to identify small molecule agonists of the peroxisome proliferator-activated receptor delta (PPARd) signaling pathway - cell viability counter screen (AID 743211); note: nearly all actives have a fitted effect of over 55% in size; note: potency is the fitted concentration of half-maximal effect
Method in brief: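 PPARd-bla HEK293H cells (UAS-beta-lactamase reporter) were treated with compounds for 17 h at 37 C. Viability was then read in the same wells by CellTiter-Glo luminescence after 30 min at room temperature.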

[9] = qHTS assay to identify small molecule agonists of the farnesoid-X-receptor (FXR) signaling pathway - cell viability counter screen (AID 743218); note: nearly all actives have a fitted effect of over 45% in size; note: potency is the fitted concentration of half-maximal effect
Method in brief: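 Cells were seeded, left 5 h at 37 C and 5% CO2, then dosed with compound in DMSO for 16 h. After the beta-lactamase FRET read, CellTiter-Glo was added and luminescence measured 30 min later.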

[10] = target: Bile acid receptor (Homo sapiens) (UniProt Q96RI1); assay: qHTS assay to identify small molecule agonists of the farnesoid-X-receptor (FXR) signaling pathway (AID 743220; active = well fitted activation curve with a large enough effect in the signal ratio in the repeat runs, not every such curve was filed as active; the % refers to the signal ratio)
Bile acid receptor (Homo sapiens), sequence (Q96RI1 whole entry, looked up): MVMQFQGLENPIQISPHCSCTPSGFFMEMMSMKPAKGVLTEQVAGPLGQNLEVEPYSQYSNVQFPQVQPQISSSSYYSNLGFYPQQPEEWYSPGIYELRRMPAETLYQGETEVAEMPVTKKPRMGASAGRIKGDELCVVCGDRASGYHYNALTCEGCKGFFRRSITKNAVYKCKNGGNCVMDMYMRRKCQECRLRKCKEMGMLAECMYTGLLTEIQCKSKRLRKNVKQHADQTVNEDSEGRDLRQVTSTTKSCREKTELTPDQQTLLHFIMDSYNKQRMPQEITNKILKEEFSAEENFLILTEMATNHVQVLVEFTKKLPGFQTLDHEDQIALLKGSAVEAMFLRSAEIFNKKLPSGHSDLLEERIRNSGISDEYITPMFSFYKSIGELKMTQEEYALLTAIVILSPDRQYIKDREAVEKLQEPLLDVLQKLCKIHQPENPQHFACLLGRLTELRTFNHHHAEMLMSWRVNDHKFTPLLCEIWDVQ
Method in brief: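 FXR-UAS-bla HEK 293T cells carrying a UAS-driven beta-lactamase reporter were plated for 5 h at 37C/5% CO2, then exposed to DMSO-dissolved Tox21 10K compounds for 16 h at 37C. A LiveBLAzer B/G FRET substrate was loaded for 2 h at room temperature before fluorescence reading.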

[11] = qHTS assay to identify small molecule antagonists of the farnesoid-X-receptor (FXR) signaling pathway - cell viability counter screen (AID 743221; active = well fitted cell-killing curve with a large enough effect in the repeat runs, not every such curve was filed as active; note: nearly all actives have a fitted effect of over 50% in size; note: potency is the fitted concentration of half-maximal effect)
Method in brief: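 FXR-UAS-bla HEK 293T cells were treated with test compounds plus chenodeoxycholic acid (50 uM final) for 16 h at 37 C. Cell viability in the same wells was then read as CellTiter-Glo luminescence after 30 min at room temperature.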

[12] = target: Vitamin D3 receptor (Homo sapiens) (UniProt P11473); assay: qHTS assay to identify small molecule agonists of the vitamin D receptor (VDR) signaling pathway (AID 743222; calls by dose curve)
Vitamin D3 receptor (Homo sapiens), sequence (P11473 whole entry, looked up): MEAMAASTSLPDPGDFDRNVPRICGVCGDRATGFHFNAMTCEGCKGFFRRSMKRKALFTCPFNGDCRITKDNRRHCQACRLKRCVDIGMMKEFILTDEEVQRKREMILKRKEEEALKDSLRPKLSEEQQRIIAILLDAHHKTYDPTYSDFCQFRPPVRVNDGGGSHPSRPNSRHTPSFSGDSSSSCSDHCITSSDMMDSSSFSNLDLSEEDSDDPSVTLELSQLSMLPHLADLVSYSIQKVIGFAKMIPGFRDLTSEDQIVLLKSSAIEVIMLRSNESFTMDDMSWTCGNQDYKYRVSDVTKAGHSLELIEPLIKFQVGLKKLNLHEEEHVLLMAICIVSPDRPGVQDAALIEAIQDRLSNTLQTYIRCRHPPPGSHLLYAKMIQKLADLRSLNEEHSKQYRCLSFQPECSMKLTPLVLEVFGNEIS
Method in brief: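 Cells carrying a VDR-driven beta-lactamase reporter are seeded at 2,000 per well and rested 4 h. Compounds in DMSO are added for 16 h at 37C, and FRET substrate fluorescence is measured after 2 h at room temperature.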

[13] = qHTS assay to identify small molecule antagonists of the peroxisome proliferator-activated receptor delta (PPARd) signaling pathway - cell viability counter screen (AID 743213); note: nearly all actives have a fitted effect of over 50% in size; note: potency is the fitted concentration of half-maximal effect
Method in brief: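 CellTiter-Glo was added to PPARd-bla HEK293H wells following 17 h compound treatment in the presence of 300 nM L165041. Luminescence was recorded after 30 min at room temperature.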

[14] = qHTS assay to identify small molecule agonists of the vitamin D receptor (VDR) signaling pathway - cell viability counter screen (AID 743224); note: nearly all actives have a fitted effect of over 50% in size; note: potency is the fitted concentration of half-maximal effect
Method in brief: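 Cells: VDR-bla, 2,000/well, settled 4 h. Treatment: compounds in DMSO, 16 h, 37C/5% CO2. Readout: CellTiter-Glo luminescence after 30 min RT.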

[15] = target: Peroxisome proliferator-activated receptor delta (Homo sapiens) (UniProt Q03181); assay: qHTS assay to identify small molecule agonists of the peroxisome proliferator-activated receptor delta (PPARd) signaling pathway (AID 743212; calls by dose curve)
Method in brief: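 Tox21 library screened in GeneBLAzer PPARd UAS-bla HEK293H cells. After compound treatment at 37 C, a FRET-based beta-lactamase substrate was applied for 2 h and fluorescence recorded.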

[16] = target: Vitamin D3 receptor (Homo sapiens) (UniProt P11473); assay: qHTS assay to identify small molecule antagonists of the vitamin D receptor (VDR) signaling pathway (AID 743223; active = well fitted inhibition curve with a large enough effect in the signal ratio in the repeat runs, not every such curve was filed as active; the % refers to the signal ratio)
Method in brief: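 VDR-bla cells were plated, incubated 4 h at 37C, then given compound and 1alpha,25-dihydroxyvitamin D3 (3 nM final). After 16 h at 37C, LiveBLAzer B/G FRET substrate was added for 2 h at room temperature and fluorescence read.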

[17] = target: Peroxisome proliferator-activated receptor gamma (Homo sapiens) (UniProt P37231); assay: qHTS assay to identify small molecule antagonists of the peroxisome proliferator-activated receptor gamma (PPARg) signaling pathway (AID 743191; calls by dose curve; note: series mostly up to about 63 µM; nearly all actives have a fitted effect of over 30% in size)
Method in brief: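 GeneBLAzer PPARg UAS-bla HEK293H cells, 5 h post-plating, exposed to compounds 17 h at 37C. LiveBLAzer B/G FRET substrate added for 1 h at room temperature; beta-lactamase reporter read by fluorescence intensity.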

[18] = qHTS assay for small molecule agonists of the antioxidant response element (ARE) signaling pathway (AID 743202; active = well fitted activation curve with a large enough effect in the signal ratio in the repeat runs, not every such curve was filed as active; the % refers to the signal ratio)
Method in brief: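 HepG2 ARE-bla cells; 16 h treatment at 37 C; FRET-based beta-lactamase fluorescence read after 2 h substrate incubation at room temperature.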

[19] = qHTS assay for small molecule activators of the heat shock response signaling pathway (AID 743210; active = well fitted activation curve with a large enough effect in the signal ratio in the repeat runs, with a control signal flat, not every such curve was filed as active; the % refers to the signal ratio;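 note: HeLa cells with beta-lactamase reporter driven by heat shock elements; series mostly up to about 63 µM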)
Method in brief: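 Following overnight attachment, HSE-bla HeLa cells received test compounds for 5 h at 37 C; beta-lactamase activity was then detected via FRET substrate fluorescence.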

[20] = target: Bile acid receptor (Homo sapiens) (UniProt Q96RI1); assay: qHTS assay to identify small molecule antagonists of the farnesoid-X-receptor (FXR) signaling pathway (AID 743217; active = well fitted inhibition curve with a large enough effect in the signal ratio in the repeat runs, not every such curve was filed as active; the % refers to the signal ratio)
Method in brief: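 Cells carrying a UAS-driven beta-lactamase reporter (GeneBLAzer FXR-UAS-bla HEK 293T) were plated and rested 5 h at 37 °C. Compounds in DMSO were added alongside chenodeoxycholic acid agonist at 50 uM final and left 16 h at 37 °C before FRET substrate readout.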

Structure (SMILES)	Potency [1]	Potency [2]	Potency [3]	Potency [4]	Potency [5]	Potency [6]	Potency [7]	Potency [8]	Potency [9]	Potency [10]	Potency [11]	Potency [12]	Potency [13]	Potency [14]	Potency [15]	Potency [16]	Potency [17]	Potency [18]	Potency [19]	Potency [20]
CCCCC(CC)COC(=O)c1ccccc1C(=O)OCC(CC)CCCC (stereo unspecified)	inactive	inactive	inactive	inactive	inactive															
CC(C)[C@@H](Nc1ccc(C(F)(F)F)cc1Cl)C(=O)OC(C#N)c1cccc(Oc2ccccc2)c1 (stereo partly specified)	inactive	inactive		inactive		inactive	inactive	inactive	inactive	inactive	inactive	inactive								
CC(=O)[O][Pb]([c]1ccccc1)([c]1ccccc1)[c]1ccccc1	inactive	3860 nM (active)		172 nM (active)		110 nM (active)	9770 nM (active)	1230 nM (active)	549 nM (active)		1100 nM (active)		1230 nM (active)	1550 nM (active)						
CC(C)C(Nc1ccc(C(F)(F)F)cc1Cl)C(=O)OC(C#N)c1cccc(Oc2ccccc2)c1 (stereo unspecified)	inactive	inactive		inactive	inactive	inactive			inactive		inactive	inactive	inactive	inactive						
CC(=O)C(Cl)C(=O)N(C)C (stereo unspecified)	inactive	inactive	inactive	inactive	inactive			inactive	inactive		inactive	inactive	inactive		inactive	inactive				
CC1(C)C(C=C(Cl)Cl)C1C(=O)OC(C#N)c1ccc(F)c(Oc2ccccc2)c1 (stereo unspecified)	inactive	inactive		inactive	inactive		inactive	inactive			inactive	inactive	inactive	inactive	inactive		inactive	inactive		
NC(=O)C(Cl)Cl	inactive	inactive		inactive		inactive		inactive	inactive		inactive		inactive	inactive	inactive		inactive	inactive	inactive	
O.O.O.O.O.O.O=S(=O)([O-])[O-].[Ni+2]	inactive	inactive		inactive		inactive	inactive	inactive	inactive		inactive		inactive	inactive						
Cc1cc2c3c(c1)C(c1ccccc1)=N[C@@H](NC(=O)c1ccncc1)C(=O)N3CC2	inactive	inactive		inactive	inactive		inactive	inactive	inactive	inactive	inactive	inactive	inactive	inactive	inactive			inactive	inactive	inactive
C=CC(=O)[O][Sn]([CH2]CCC)([CH2]CCC)[CH2]CCC	inactive	4330 nM (active)		686 nM (active)	776 nM (active)	389 nM (active)	3090 nM (active)		1100 nM (active)		3890 nM (active)	inactive	3470 nM (active)	1380 nM (active)						
CC1(C)[C@H](/C=C2\CCSC2=O)[C@@H]1C(=O)OCc1coc(Cc2ccccc2)c1	inactive	inactive				inactive	inactive	inactive	inactive		inactive		inactive	inactive	inactive					
[Cl-].[Cl-].[Sn+2]	inactive	inactive		inactive		inactive	inactive	inactive	inactive		inactive		inactive	inactive					inactive	
